Measurements taken from PubChem BioAssay (EPA / NIEHS).
Inconclusive results are not listed. Activity calls are given as the source filed them. How the source made its calls: active means hit-call score of the fitted dose curve at least 0.9, where 1 is the maximum; inconclusive means response in the unintended direction; inactive means score below 0.9.

experiment: Tanguay_ZF_120hpf_PFIN_legacy: (Legacy) Oregon State University Tanguay Lab 120 Hour Post-fertilization zebrafish Assay for Pectoral Fin Malformation (AID 2283648);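 further: each larva judged yes or no for fin defect by brightfield with dead larvae skipped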
Description: Tanguay_ZF_120hpf_legacy is a whole embryo, multiplexed endpoint assay using zebrafish larvae exposed for 120 hours post fertilization on a 96-well plate.Tanguay_ZF_120hpf_PFIN_legacy is one of one assay component(s) measured or calculated from the Tanguay_ZF_120hpf_legacy assay. It is designed to make measurements of zebrafish development as detected with brightfield microscopy of developing zebrafish embryos.Data from the assay component Tanguay_ZF_120hpf_PFIN_legacy was analyzed into 1 assay endpoints. This assay endpoint, Tanguay_ZF_120hpf_PFIN_legacy, was analyzed in the positive analysis fitting direction relative to DMSO as the negative control and baseline of activity. Using a type of morphology reporter, gain-of-signal activity can be used to understand changes in developmentals as they relate to the whole embryo. To generalize the intended target to other relatable targets, this assay endpoint is annotated to the zebrafish development intended target family, where the subfamily is pectoral fin morphogenesis.
Zebrafish husbandry: Tropical 5D wild-type adult zebrafish were housed in at an approximate density of 1000 per 100 gallon tank at the Sinnhuber Aquatic Research Laboratory, Oregon State University, Corvallis, OR. Each tank was kept at standard laboratory conditions of 28C on a 14-h light/10-h dark photoperiod in fish water consisting of reverse osmosis water supplemented with a commercially available salt (Instant Ocean). Spawning funnels were placed into the tanks the night prior, and embryos were collected and staged. To increase bioavailability, the chorion was enzymatically removed using pronase (63.6mg/ml, >/= 3.5U/mg, Sigma-Aldrich: P5147) at 4 hours post fertilization (hpf) using a custom automated dechorionator.Chemical exposures: Six hpf dechorionated embryos were placed 1 embryo per well in a 96-well plate prefilled with 90 ul of EM using automated embryo placement systems (AEPS). Ten microliters of each row of dilution plate 2 was added to 2 exposure plates. The final DMSO concentration used was 0.64% (vol/vol). Thirty-two embryos were also exposed to 5uM trimethyltin chloride (positive control). Plates were sealed to prevent evaporation and foil covered to reduce light exposure and kept in a 28C incubator. Embryos were statically exposed until 120 hpf. At 24 hpf, embryos were assessed for photomotor response using a custom photomotor response analysis tool (PRAT) and for developmental toxicity endpoints (MO24: mortality at 24 hpf, DP: developmental progression, SM: spontaneous movement, and NC: notochord distortion). At 120 hpf, locomotor activity was measured using Viewpoint Zebralab and assessed for 18 endpoints. Zebrafish acquisition and analysis program (ZAAP), a custom program designed to inventory, acquire, and manage zebrafish data, was used to collect developmental endpoints as either present or absent (i.e., binary responses were recorded). If mortality occurred for an embryo (at either 24 or 120 hpf), the non-mortality endpoints were not measured.

Structure (SMILES) | outcome | AC50
COc1cnc(OC)n2nc(NS(=O)(=O)c3c(OCC(F)F)cccc3C(F)(F)F)nc12 | inactive | 
Cc1c(F)c(F)c(COC(=O)C2C(/C=C(\Cl)C(F)(F)F)C2(C)C)c(F)c1F (stereo not given) |  | 3.13 µM (active)
CON(C)C(=O)Nc1ccc(Cl)c(Cl)c1 | inactive | 
CCCCOC(=O)c1ccccc1C(=O)OCCCC | inactive | 
CC1COC(Cn2cncn2)(c2ccc(Oc3ccc(Cl)cc3)cc2Cl)O1 (stereo not given) |  | 3.69 µM (active)
N#CC(CCc1ccc(Cl)cc1)(Cn1cncn1)c1ccccc1 (stereo not given) | inactive | 
CCNc1nc(Cl)nc(NC(C)C)n1 | inactive | 
C#CCOS(=O)OC1CCCCC1Oc1ccc(C(C)(C)C)cc1 (stereo not given) | inactive | 
COc1ccc(C(c2ccc(OC)cc2)C(Cl)(Cl)Cl)cc1 | inactive | 
CNC(=O)ON=CC(C)(C)SC | inactive | 
COc1nc(NC(C)C)nc(NC(C)C)n1 | inactive | 
OC(c1ccc(Cl)cc1)(c1cncnc1)c1ccccc1Cl (stereo not given) | inactive | 
COC(=O)N(OC)c1ccccc1COc1ccn(-c2ccc(Cl)cc2)n1 | inactive | 
Fc1ccc(Oc2ccnc3cc(Cl)cc(Cl)c23)cc1 | inactive | 
COP(=S)(OC)Oc1nc(Cl)c(Cl)cc1Cl | inactive | 
CCOC(=O)CC(SP(=S)(OC)OC)C(=O)OCC (stereo not given) |  | 34 µM (active)
CCCCNC(=O)OCC#CI | inactive | 
COC(=O)c1ccccc1C(=O)OC | inactive | 
C=CCC1=C(C)[C@@H](OC(=O)[C@@H]2[C@@H](C=C(C)C)C2(C)C)CC1=O | inactive | 
C=CCC1=C(C)C(OC(=O)C2C(C=C(C)C)C2(C)C)CC1=O (stereo not given) | inactive | 

Structure (SMILES) | outcome | AC50
COC(=O)C=C(C)OP(=O)(OC)OC | inactive | 
COC(=O)C(C)Oc1ccc(Oc2ccc(Cl)cc2Cl)cc1 (stereo not given) | inactive | 
CO/C=C(/C(=O)OC)c1ccccc1Oc1cc(Oc2ccccc2C#N)ncn1 | inactive | 
CCNc1nc(Cl)nc(NCC)n1 | inactive | 
CNC(=S)S | inactive | 
CCCCNC(=O)n1c(NC(=O)OC)nc2ccccc21 | inactive | 
CCOC(=O)C(Cl)Cc1cc(-n2nc(C)n(C(F)F)c2=O)c(F)cc1Cl (stereo not given) |  | 2.19 µM (active)
CC(Oc1ccc(Cl)cc1Cl)C(=O)O (stereo not given) | inactive | 
CCCC1COC(Cn2cncn2)(c2ccc(Cl)cc2Cl)O1 (stereo not given) | inactive | 
Cc1cc(Cl)ccc1OCC(=O)O | inactive | 
CC(C)(C)c1ccc(CSc2cnn(C(C)(C)C)c(=O)c2Cl)cc1 | inactive | 
CN(C)C(=S)SSC(=S)N(C)C | inactive | 
CCc1nn(C)c(C(=O)NCc2ccc(C(C)(C)C)cc2)c1Cl | inactive | 
CC(C)Oc1cc(-n2nc(C(C)(C)C)oc2=O)c(Cl)cc1Cl | inactive | 
O=C(O)COc1nc(Cl)c(Cl)cc1Cl | inactive | 
O=C(O)c1nc(Cl)ccc1Cl | inactive | 
CCCN(CCC)c1c([N+](=O)[O-])cc(S(N)(=O)=O)cc1[N+](=O)[O-] | inactive | 
CCOP(=S)(OCC)SCn1c(=O)oc2cc(Cl)ccc21 | inactive | 
CC(C)C1(C)N=C(c2nc3ccccc3cc2C(=O)O)NC1=O (stereo not given) | inactive | 
CCOc1cc(Oc2ccc(C(F)(F)F)cc2Cl)ccc1[N+](=O)[O-] | inactive | 
